# Screens deposited in PubChem by The Scripps Research Institute Molecular Screening Center.
# In the library only some 3.5% were active in any assay of this set; here they are far more common.
# MITF primary: inhibitors of human MITF. AlphaScreen MITF homodimerization, bead proximity signal. inhibition, % at 2.6 µM. actives 0.91% (n = 650,000). AID 1259374; in the data active means inhibition above about 50%;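 further: 0% = vehicle wells with protein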
# Target sequence (O75030 whole entry, looked up): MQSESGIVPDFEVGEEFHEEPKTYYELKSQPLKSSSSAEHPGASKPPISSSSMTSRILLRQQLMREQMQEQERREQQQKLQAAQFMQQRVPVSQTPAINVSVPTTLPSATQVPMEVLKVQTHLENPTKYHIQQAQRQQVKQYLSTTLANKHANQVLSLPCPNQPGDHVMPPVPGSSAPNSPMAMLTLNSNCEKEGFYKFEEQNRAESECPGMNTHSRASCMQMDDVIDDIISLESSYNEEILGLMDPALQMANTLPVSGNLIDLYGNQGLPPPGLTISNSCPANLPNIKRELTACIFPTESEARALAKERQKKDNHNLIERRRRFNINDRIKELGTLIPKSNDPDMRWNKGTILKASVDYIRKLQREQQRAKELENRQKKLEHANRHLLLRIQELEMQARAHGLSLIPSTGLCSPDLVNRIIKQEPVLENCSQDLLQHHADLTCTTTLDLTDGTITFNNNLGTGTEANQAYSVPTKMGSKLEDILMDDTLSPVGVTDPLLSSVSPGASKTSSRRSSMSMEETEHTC
# TEAD-YAP block: TEAD-YAP interaction inhibition; inhibition, % at 9.12 µM; HEK-TIYL cells, TEAD-Gal4/YAP UAS-luciferase luminescence; actives 1.4% (n = 640,000); in the data active means inhibition above about 32%;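 further: 0% = median of test compound wells and 100% = reference inhibitor wells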
# FBW7 activator: human FBW7 E3 ligase activation, primary screen; AlphaScreen FBW7–phospho-cyclin E peptide binding, activator screen; normalized activity (activation), % at 26.1 µM; actives 0.13% (n = 650,000); in the data active means normalized activity above about 1.9%;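 further: purified mutant Fbw7 with reduced substrate affinity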
# GPR151 activ: human GPR151 activation; Q8TDV0; PathHunter beta-arrestin GPR151 cells, luminescence; activation, % at 11.2 µM; actives 1% (n = 650,000); in the data active means activation above about 4.9%;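 further: 0% = median of compound wells and 100% = cells with positive control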
# MITF inh conf: human MITF inhibition, confirmation; shares compounds with MITF primary; AlphaScreen MITF homodimerization, biotin/His-MITF beads; inhibition, % at 2.6 µM; actives 16% (n = 4,700);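 active means inhibition above a cutoff derived from the DMSO control wells, cut at about 28% in these data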;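 further: 0% = MITF dimer wells with DMSO only; inhibitors lower the bead chemiluminescence by keeping MITF from dimerizing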
# AlphaScreen DR: counter-screen: compounds optically interfering with AlphaScreen; shares compounds with MITF primary; AlphaScreen optical interference counterscreen, cell-free; IC50, µM; actives 6% (n = 480); AID 1259373; call rule not given here
# AlphaScreen intf2: AlphaScreen optical interference, counter-screen; actives 7.6% (n = 4,700); shares compounds with MITF primary; inhibition, % at 2.6 µM; LysRS AlphaScreen counterscreen, signal interference, triplicate;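 active means inhibition above a cutoff derived from the DMSO control wells, cut at about 30% in these data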
# * marks the source's active call; other numbers are inactive results; x = no result given.
SMILES,MITF primary,TEAD-YAP block,FBW7 activator,GPR151 activ,MITF inh conf,AlphaScreen intf2,others
COC(=O)N/N=C\c1c(C)nn(-c2ccccc2)c1Cl,0,-35,0,0,x,x,
O=c1c2sc(=S)n(Cc3ccco3)c2nc(SCc2ccc(F)cc2Cl)n1-c1ccccc1,51*,-10,0,-2,-3,9,
CC(=O)Oc1cccc(C(=O)Nc2cc(C(=O)O)ccc2C)c1,102*,15,0,1,7,18,
COc1ccccc1CN1CCC(N2CCN(c3ccccc3)CC2)CC1,68*,-6,0,0,-5,-5,
Cc1ccccc1OCC(O)CN1CCN(CC(O)COc2ccccc2C)C(C)C1 (centres undefined),55*,3,0,-1,-6,-5,
COc1ccc(CN2CCN(Cc3ccncc3)CC2)cc1OCc1ccccc1,63*,1,0,1,-6,-1,
Nc1cccnc1Nc1ccc(Cl)cc1,x,x,x,-1,x,x,
CCCCN(CCCC)CCOC(=O)c1ccco1,7,14,0,0,x,x,
O=C(c1ccncc1)N1CCN(Cc2ccccc2[N+](=O)[O-])CC1,78*,-6,0,-1,74*,-10,AlphaScreen DR=>6.1
O=C(/C=C/c1cccs1)Nc1cc([N+](=O)[O-])ccc1Cl,15,-1,0,1,x,x,
Cc1nn(CC(=O)NC2CCCCCC2)c(=O)c2cccn12,-6,-28,0,4,x,x,
CCC(C)NC(=O)CN(Cc1ccc(F)cc1)S(=O)(=O)c1ccc(Cl)cc1 (centres undefined),70*,0,0,0,-13,-6,
Cc1ccn2c(NCC3CCCO3)c(-c3ccc(O)cc3O)nc2c1 (centres undefined),89*,-3,0,-1,84*,6,AlphaScreen DR=>6.5
COCCNCCOc1c(Cl)cc(C)cc1Br,64*,-3,0,0,11,13,
O=C(Nc1ccc2c(c1)OCO2)N1CCC(Cn2cnc3ccccc32)CC1,10,-34,0,0,x,x,
Cn1c(-c2ccc(F)cc2)cnc1NCc1ccccc1,59*,1,0,-1,-9,-3,
CCN(C(=O)Cn1ncc2c1-c1cc(C)ccc1OC2)c1cc(OC)ccc1OC,70*,10,0,3,6,18,
O=C(c1ccccc1F)N1CCN(Cc2cccnc2)CC1,63*,9,0,1,-16,-6,
Cc1cc(Nc2ccc(N3CCOCC3)cc2)nc(Nc2ncccn2)n1,7,7,0,0,x,x,
CCN1C(=O)CC(Nc2ccc(N(C)C)cc2)C1=O (centres undefined),25,6,0,0,x,x,
C=CCc1cc(C)ccc1OCCN1CCN(C)CC1,57*,-11,0,-1,6,2,
COc1ccc(F)c(CN2CCC(C3(CCc4ccccc4)NC(=O)NC3=O)CC2)c1 (centres undefined),81*,4,0,1,2,-2,
O=Cc1cccn1-c1ccc(C(=O)O)cc1,67*,-4,0,1,64*,-5,AlphaScreen DR=>6.5
CC(=O)NS(=O)(=O)c1ccc(NC(=O)c2ccc([N+](=O)[O-])o2)cc1,64*,12,0,3,40*,-5,AlphaScreen DR=>6.6
COc1cccc(/C(C)=N/N2CCN(Cc3cccc4ccccc34)CC2)c1,2,8,0,-1,x,x,
SMILES,MITF primary,TEAD-YAP block,FBW7 activator,GPR151 activ,MITF inh conf,AlphaScreen intf2,others
CN(C)S(=O)(=O)c1ccc(C(=O)Nc2ncnc3c2CCC3)cc1,55*,9,1,0,5,-8,
O=c1oc2c(Cl)cc(Cl)cc2cc1-c1nc(-c2ccc(Cl)cc2)cs1,7,8,0,1,x,x,
COc1ccc(CN2CCN(Cc3ccncc3)CC2)cc1,57*,11,0,-1,-3,11,
O=C(O)c1cc2c([nH]c1=O)CCCC2,6,1,0,1,x,x,
COc1ccc(CNC(=O)c2c(C)nc3ccc(C)cn23)cc1,16,4,0,2,x,x,
O=C(N/N=C\c1cccc([N+](=O)[O-])c1)c1cnccn1,66*,-21,0,-1,1,15,
CCc1ccc(NC2=C(Cl)C(=O)N(c3ccccc3OC)C2=O)cc1,25,21,0,3,x,x,
Cc1ncc([N+](=O)[O-])n1Cc1ccc(F)cc1,9,1,0,0,x,x,
COc1cc(N2CCN(C(=O)c3ccc(OC)c(OC)c3)CC2)nc(C)n1,107*,8,0,0,-4,-8,
O=[N+]([O-])c1cc(C(F)(F)F)ccc1NCCNCCO,-7,12,0,0,x,x,
Cc1ccc(C(=O)Nc2ccc([N+](=O)[O-])cn2)o1,80*,-32,0,-4,69*,-9,AlphaScreen DR=>6.5
CCOc1ccc(OCC(=O)Nc2ccc(OC)cc2[N+](=O)[O-])cc1,13,11,0,-1,x,x,
O=C1CCCC2=C1C(c1cc([N+](=O)[O-])ccc1O)C1C(=O)c3ccccc3C1=N2 (centres undefined),12,18,-1,1,x,x,
Cc1ccc2c(c1)cc(CN(Cc1cccs1)C(=O)c1cccs1)c1nnnn12,0,3,0,1,x,x,
O=C(O)CN1C(=O)/C(=C/c2ccc(SCc3ccco3)o2)SC1=S,40,2,-1,1,x,x,
Cc1ccc(C(=O)NC(=S)Nc2ccc(Br)cn2)cc1[N+](=O)[O-],-4,-1,0,2,x,x,
COCCNCCCOc1ccc(C(C)C)c(C)c1,12,-11,0,-2,x,x,
Cc1ccccc1CN1CCN(C(=O)CCC2CCCC2)CC1,53*,11,0,0,-8,-1,
C=C1CC[C@H](O)C/C1=C/C=C1\CCCC2(C)C1CCC2C(C)CCCC(C)C (some centres undefined),11,-5,0,1,x,x,
c1cc(CN2CCN(Cc3ccc4c(c3)OCO4)CC2)co1,66*,-3,0,-1,1,9,
O=C(Nc1ccccc1Cl)C(Cc1ccccc1)N1C(=O)C2C3CCC(C3)C2C1=O (centres undefined),-18,-3,0,1,x,x,
CC1CCN(C(=O)c2ccc(N3C(=O)C4C5C=CC(C5)C4C3=O)cc2)CC1 (centres undefined),-27,4,0,-1,x,x,
COc1ccc(CN2CCN(CC3CC4C=CC3C4)CC2)c(OC)c1OC (centres undefined),71*,2,0,0,-4,-7,
O=C1N[C@H](Cc2ccccc2)C(=O)N2CCN(C(=O)NC3CCCCC3)C[C@H]12,74*,3,-1,-1,71*,-9,AlphaScreen DR=>6.5
CCCn1cc(NC(=O)c2cc(-c3ccccc3N)no2)cn1,73*,-17,0,1,-17,-1,
O=C(c1cccnc1)N1CCN(Cc2cccc(F)c2)CC1,75*,10,0,-1,15,12,
C/C=C/c1ccc(OCCCCNCCN(C)C)c(OC)c1,-34,0,0,0,x,x,
